Test results taken from PubChem BioAssay AID1259240 (Keith Lab, Institute of Cancer Science, University of …, 2017).
Values without a mark were called inactive. Active and inactive are the calls of the source. Cut-off read from the data, not from the text of the source: active = fold change mostly below about -2 (no sharp cut-off); inactive = mostly above about -1.8.

Assay: modulation of TERT promoter-driven luciferase – cell-based, luciferase reporter, human, primary screen (AID 1259240)
Conditions: A2780 TERT promoter luciferase reporter, 16 h; at 20 µM, fold versus average of vehicle-only wells

Q: With O=C(CSc1c2c(nc3cc(Cl)ccc13)CCCC2)Nc1nccs1 as the compound, how does the fold change read?
A: Its fold change is -3.17 (active).

Q: For COC(=O)c1[nH]c(=O)c2ccccc2c1O, which fold change is on record?
A: The fold change was -1.15.

Q: With O=C(NC1CCCC1)c1ccc(CNc2c(NC3CCCC3)c(=O)c2=O)cc1 as the compound, how does the fold change read?
A: Its fold change is 1.06.

Q: For Cc1cc(C(=O)N2CCC(C)CC2)on1, which fold change is on record?
A: The fold change was 1.62.

Q: Which fold change does the source give for O=C(O)CN1C(=O)/C(=C/c2ccc(SCc3ccco3)o2)SC1=S here?
A: Its fold change is -1.49.

Q: With Cc1cc(C)cc(N2CN=c3s/c(=C4\C(=O)Nc5ccccc54)c(=O)n3C2)c1 as the compound, how does the fold change read?
A: The fold change was -1.15.

Q: For NC(=O)C1CCN(C(=O)CN2C(=O)COc3ccc(S(=O)(=O)N4CCCC4)cc32)CC1, which fold change is on record?
A: Its fold change is 1.05.

Q: For O=C(CCN1C(=O)c2ccccc2S1(=O)=O)Nc1cccc(Br)c1, which fold change is on record?
A: The fold change was 1.01.

Q: For COc1ccc(-c2c(C)oc3c(CN4CCN(C)CC4)c(O)ccc3c2=O)cc1OC, which fold change is on record?
A: Its fold change is 1.39.

Q: Which fold change does the source give for COC(=O)c1c(NC(=O)Cn2nc(C)c([N+](=O)[O-])c2C)sc2c1CCCC2 here?
A: The fold change was -1.68.

Q: For CCc1nc2ccccc2n1CC(O)COc1cccc(OC)c1 (stereo not given), which fold change is on record?
A: Its fold change is 1.45.

Q: Which fold change does the source give for CC(C)n1cnc2cc(NCc3ccccn3)ccc21 here?
A: The fold change was -1.44.

Q: Which fold change does the source give for COC(=O)CN1C(=O)C(O)(CC(=O)c2ccc(Br)cc2)c2ccccc21 (stereo not given) here?
A: Its fold change is -1.49.

Q: For COc1ccc(Nc2c(-c3cccc(O)c3)nc3ncccn23)cc1, which fold change is on record?
A: Its fold change is 1.03.

Q: Which fold change does the source give for COc1ccc(S(=O)(=O)c2cc3ccc(O)cc3oc2=O)cc1OC here?
A: Its fold change is -1.34.

Q: With COC(=O)CN1C(=O)CN(c2nc(C)cc(C)n2)C1=O as the compound, how does the fold change read?
A: Its fold change is -1.08.

Q: For Cc1ccc(C2CC(=O)Nc3cc4c(cc32)OCCO4)cc1Br (stereo not given), which fold change is on record?
A: Its fold change is -1.14.

Q: With Cc1cc(C)c2c(=O)n(CC(=O)N3CCOCC3)sc2n1 as the compound, how does the fold change read?
A: The fold change was 1.35.

Q: Which fold change does the source give for O=C(c1cnc2ccccc2n1)N1CCn2c(nc3ccccc32)C1 here?
A: The fold change was 1.4.

Q: With O=C(NCCc1c[nH]c2ccccc12)c1cc2ccccn2n1 as the compound, how does the fold change read?
A: Its fold change is 1.7.

Q: Which fold change does the source give for CC1CCCCC1NC(=O)c1cc2c(s1)-c1ccccc1OC2 (stereo not given) here?
A: The fold change was -2.96 (active).

Q: With COC(=O)c1cc(NS(=O)(=O)c2cccc3cccnc23)cc(C(=O)OC)c1 as the compound, how does the fold change read?
A: Its fold change is -1.91.

Q: With COc1ccc(-c2cc3ccccc3n2CC(O)CN2CCN(CCO)CC2)cc1 (stereo not given) as the compound, how does the fold change read?
A: The fold change was -1.49.

Q: For Cn1c(Cc2ccccc2)nn(CN2CCC3(CC2)OCCO3)c1=S, which fold change is on record?
A: Its fold change is -1.07.

Q: Which outcome does the source give for O=C(OCCCN=C1NS(=O)(=O)c2ccccc21)c1cccs1 here?
A: The outcome was “active”.

Q: Which fold change does the source give for O=C(NC1CCCc2ccccc21)c1cccc(NC2=NC3CS(=O)(=O)CC3S2)c1 (stereo not given) here?
A: Its fold change is 1.36.

Q: With COC(=O)c1ccc(-c2ccc(/C=C3/NC(=O)N(c4ccccc4)C3=O)o2)cc1 as the compound, how does the fold change read?
A: The fold change was -2.59 (active).

Q: With O=C(CCC(=O)NC1CCCC1)NNc1nc2ccccc2c2nc(-c3ccccc3)nn12 as the compound, how does the fold change read?
A: Its fold change is -1.47.

Q: For COc1ccccc1-c1nc(-c2ccccn2)no1, which fold change is on record?
A: Its fold change is -2.84 (active).

Q: For CC(C)C(NC(=O)CN1C(=O)c2ccccc2S1(=O)=O)C(C)C, which fold change is on record?
A: Its fold change is -2.34 (active).

Q: With COc1cccc(/C=c2\sc3nc(=O)c(Cc4ccc(Cl)cc4)nn3c2=O)c1OC as the compound, how does the fold change read?
A: Its fold change is -1.08.

Q: For Cn1c(=O)c2c(SCC(=O)Nc3ccc(F)cc3)nc(-c3ccco3)nc2n(C)c1=O, which fold change is on record?
A: Its fold change is 1.12.

Q: For COCC(=O)N1N=C(c2ccc(NS(C)(=O)=O)cc2)CC1c1ccccc1 (stereo not given), which fold change is on record?
A: Its fold change is 1.13.

Q: With NC(=O)C1CCN(C(=O)N2c3ccccc3Sc3ccccc32)CC1 as the compound, how does the fold change read?
A: Its fold change is -2.9 (active).

Q: For O=C(Nc1ccc(S(=O)(=O)N2CCCC2)cc1)C1c2ccccc2Oc2ccccc21, which fold change is on record?
A: The fold change was -1.83.

Q: With Cc1cc(C)n2c(NC(C)C)c(-c3ccc(C)o3)nc2n1 as the compound, how does the fold change read?
A: Its fold change is 1.2.

Q: With CN(C(=O)Cn1c(=O)n(CCCS(=O)(=O)C2CCCCC2)c(=O)c2ccccc21)c1ccccc1 as the compound, how does the fold change read?
A: The fold change was -1.1.

Q: For Cc1cc(=O)oc2c1c(C)nn2-c1ccc(C(=O)O)cc1, which fold change is on record?
A: The fold change was -2.62 (active).

Q: With COc1ccc2c(NCC3=CC=CC3)cc(C)nc2c1 as the compound, how does the fold change read?
A: The fold change was -1.73.

Q: For C1=C(CCNc2nnc(Cc3cccnc3)c3ccccc23)CCCC1, which fold change is on record?
A: Its fold change is -1.15.
